According to PubChem BioAssay (NCI):
About 83,000 compounds went through this panel and 20% of them were active in at least one assay; those are over-represented in the sample as a whole.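 Step 1: grow cells in 96-well plates. Step 2: add test compound at a single concentration. Step 3: incubate 48 h. Step 4: record percent growth.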 The source made the active and inactive calls. How the source made its calls: active means growth percent below 10; inactive means the rest.

system: HOP-62 NSCLC; assay: NCI-60 one-dose screen, 48 h (100 = growth as untreated, 0 = no growth, -100 = all killed); conditions: 10 µM

Compound | growth
O=C(/C=C/c1ccccc1)c1nc2ccccc2n1Cc1ccc(Br)cc1 | -68% (active)
C=CC[Se]C(=O)c1cncc(C(=O)[Se]CC=C)c1 | -60.6% (active)
COc1ccc(OC)c(/C=C/C(=O)c2nc3ccccc3n2Cc2ccc(F)cc2)c1 | -40.4% (active)
O=C(/C=C/c1ccc(F)cc1)c1nc2ccccc2n1Cc1ccc(Br)cc1 | -68.6% (active)
CC[C@]12C=CCN3CC[C@@]4(c5ccc(OC)cc5N(C)[C@H]4[C@@](O)(C(=O)OC)[C@@H]1OC(=O)CCCC[P+](c1ccc(C)cc1)(c1ccc(C)cc1)c1ccc(C)cc1)[C@@H]32 | -84% (active)
CC(C)N=C([Se])NC(=O)c1cccs1 | -2.97% (active)
CC1=C(CCC=NNC(N)=O)C2=C(C)C3(CC3)[C@@](C)(O)C(=O)C2=C1 | -78.8% (active)
Cc1ccc2[nH]c(=S)n(-c3ccc(F)cc3)c(=O)c2c1 | 96.3% (inactive)
C#CC[Se]C(=O)c1ccc2n[se]nc2c1 | 28.6% (inactive)
CC1=C(COCCOC(=O)c2ccc(S(=O)(=O)F)cc2)C2=C(C)C3(CC3)[C@@](C)(O)C(=O)C2=C1 | -27.5% (active)
CC12CCC3(CCC(=O)NCCCNc4ccnc5cc(Cl)ccc45)[C@@](C)(OO[C@]3(C)O1)O2 | -6.39% (active)
O=C(/C=C/c1ccc(Br)cc1)c1nc2ccccc2n1Cc1ccc(Br)cc1 | -22.1% (active)
COC(=O)CCn1c(-c2ccc(-n3cc(-c4ccc(O[C@H]5O[C@@H]6OC7(C)CC[C@H]8[C@H](C)CC[C@@H]([C@H]5C)[C@@]68OO7)cc4)nn3)cc2)nc2ccccc21 | 32% (inactive)
